Screening data from PubChem BioAssay.
Beta apoptosis – beta cell apoptosis inhibition; INS-1E cytokine-induced death, ATP luminescence, 48 h; percent of positive-control rescue, neutral wells zero; protection from apoptosis, % (no concentration beside the values); 300,000 tested, 0.8% active; AID 435005;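 active = Every replicate reaches about 75%, or at least half do and their mean reaches it too, limit read from the data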;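 note: 0% = cytokine-treated negative control wells and 100% = positive control rescue; higher means more ATP so stronger rescue from cytokine killing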
CSC inhib – blocks cancer stem cells; cancer stem cell-like cells viability, luminescence; inhibition, % at 7.5 µM; 300,000 tested, 1.1% active; AID 2717; in the data active = inhibition above about 75%; tested in HMLE shEcad cells
Calb FLC – C. albicans growth modulation with fluconazole. growth inhibition, % (no concentration beside the values). 300,000 tested, 0.57% active. AID 1979. C. albicans CaCi-2 (fluconazole-resistant clinical isolate) + fluconazole, Alamar Blue growth, 48 h;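 active = growth inhibition above about 58% in most replicates, limit read from the data, passing the limit was not always enough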;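 note: all wells also contain fluconazole at 8 µg/ml as a sub-toxic cotreatment; 0% = median of DMSO wells and 100% = median of geldanamycin control wells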
Mdm2-MdmX inh – inhibitors of human Mdm2/MdmX interaction | SaOS-2 split-luciferase Mdm2/MdmX complementation, luminescence | inhibition, % at 8 µM | 330,000 tested, 3% active | O15151+Q00987 | AID 485346;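 active = inhibition of at least 50% at 8 µM in the primary screen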
Target sequence (O15151 whole entry, looked up): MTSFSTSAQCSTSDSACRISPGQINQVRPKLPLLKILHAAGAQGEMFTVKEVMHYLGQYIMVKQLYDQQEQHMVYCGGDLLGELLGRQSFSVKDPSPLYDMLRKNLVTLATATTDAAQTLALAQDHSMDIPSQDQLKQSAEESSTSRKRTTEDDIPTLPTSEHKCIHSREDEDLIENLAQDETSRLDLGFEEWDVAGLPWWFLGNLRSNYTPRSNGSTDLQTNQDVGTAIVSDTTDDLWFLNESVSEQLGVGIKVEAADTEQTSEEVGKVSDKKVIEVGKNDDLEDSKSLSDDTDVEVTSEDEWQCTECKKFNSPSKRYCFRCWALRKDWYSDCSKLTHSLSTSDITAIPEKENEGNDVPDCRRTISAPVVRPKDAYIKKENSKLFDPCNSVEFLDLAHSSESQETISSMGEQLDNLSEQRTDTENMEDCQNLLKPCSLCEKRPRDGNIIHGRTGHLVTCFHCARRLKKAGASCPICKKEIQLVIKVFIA
Target sequence (Q00987 whole entry, looked up): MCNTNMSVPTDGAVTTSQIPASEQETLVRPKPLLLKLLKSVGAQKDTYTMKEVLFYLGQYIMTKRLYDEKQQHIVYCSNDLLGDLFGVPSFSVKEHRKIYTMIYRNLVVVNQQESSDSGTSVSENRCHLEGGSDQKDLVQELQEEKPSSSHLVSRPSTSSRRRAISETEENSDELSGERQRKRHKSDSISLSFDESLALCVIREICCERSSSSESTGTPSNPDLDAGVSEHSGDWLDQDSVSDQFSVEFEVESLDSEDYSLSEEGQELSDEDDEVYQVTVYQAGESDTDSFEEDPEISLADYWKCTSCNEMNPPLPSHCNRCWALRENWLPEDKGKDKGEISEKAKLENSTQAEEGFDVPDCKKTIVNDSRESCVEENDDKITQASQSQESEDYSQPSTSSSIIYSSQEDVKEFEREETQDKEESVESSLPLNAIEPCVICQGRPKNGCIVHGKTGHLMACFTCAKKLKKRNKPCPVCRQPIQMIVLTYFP
MPTP block – inhibitors of mitochondrial permeability transition pore; isolated mouse mitochondria, Ca2+ swelling absorbance, 30 min; inhibition, % at 10 µM; 360,000 tested, 1.4% active;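 active = inhibition of 50% or more, scaled per plate between neutral and stimulator controls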;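 note: 0% = DMSO wells given calcium and 100% = 1 mM EGTA wells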
Mdm2-MdmX conf – confirmation of human Mdm2/MdmX interaction inhibitors; inhibition, % at 8 µM; Mdm2-MdmX binding, luminescent assay; 10,000 tested, 55% active; AID 489028; shares compounds with Mdm2-MdmX inh; in the data active = inhibition above about 40%
Full FLuc ctr – full-length luciferase inhibition in Mdm2/MdmX counter-screen; AID 504607; shares compounds with Mdm2-MdmX inh; 6,200 tested, 77% active; SaOS-2 full-length luciferase counterscreen, luminescence; inhibition, % at 8 µM;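 active = mean inhibition at 8 µM reaching about 37%, which flags the compound as non-specific, limit read from the data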;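 note: p53-null SaOS-2 cells with luciferase driven by a doxycycline-inducible promoter; compound on cells about two nights before reading with doxycycline added after day one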
An asterisk follows results filed as active. This is a sample that favours compounds with a hit; in the whole collection about 4.8% have one here.

`COCCCNCC#CCOc1ccc(OC)cc1` gave Beta apoptosis -1, CSC inhib -29, Calb FLC -17, Mdm2-MdmX inh 100*, MPTP block 0 and Mdm2-MdmX conf -1.
Screening CCN1C(=O)c2cccc3c(S(=O)(=O)Nc4ccccc4OC)ccc1c23 returned Beta apoptosis 1, Calb FLC 4, Mdm2-MdmX inh 56*, MPTP block 17, Mdm2-MdmX conf 43* and Full FLuc ctr 79*.
`COc1ccc(CNC(=O)c2c(N)n(CCCN3CCOCC3)c3nc4ccccc4nc23)cc1` gave Beta apoptosis 42, CSC inhib 83*, Calb FLC 8, Mdm2-MdmX inh 56*, MPTP block -3 and Mdm2-MdmX conf 26.
For Cc1cccc(C)c1NC(=O)C(c1ccnc2ccccc12)n1c(=O)c(-c2ccco2)nc2ccccc21 (configuration not stated) the results were MPTP block 10.
`Cc1cccc(NC(=O)c2ccc(S(=O)(=O)N3CCOCC3)cc2)c1C` gave Beta apoptosis 2, CSC inhib 2, Calb FLC -4, Mdm2-MdmX inh 2 and MPTP block -1.
CC(=O)Nc1ccc(NC(=O)c2nc(S(=O)(=O)Cc3ccccc3)ncc2Cl)cc1 was read as Beta apoptosis -24, CSC inhib 1, Calb FLC -12, Mdm2-MdmX inh 46 and MPTP block -3.
`O=C(/C=C/c1ccccc1Cl)c1ccc(O)cc1` gave Beta apoptosis -3, CSC inhib 25, Calb FLC 4, Mdm2-MdmX inh 55*, MPTP block 0 and Mdm2-MdmX conf 12.
Screening COc1ccc(/C=N/NC(=O)c2cc3cc(OC)c(OC)cc3[nH]2)cc1 returned Beta apoptosis 25, CSC inhib 11, Calb FLC 5, Mdm2-MdmX inh -5 and MPTP block 0.
`COc1cc(CCN=Cc2cc(Cl)cc(Cl)c2O)c([N+](=O)[O-])cc1OC` gave MPTP block -1.
CC(OC(=O)c1nccnc1N)C(=O)Nc1ccc(S(=O)(=O)N2CCCC2)cc1 (configuration not stated) was read as Beta apoptosis -7, CSC inhib 15, Calb FLC 6, Mdm2-MdmX inh 12 and MPTP block -1.
`CCOC(=O)c1ccc(NC(=O)c2nc[nH]c2C(=O)NCCNC(=O)c2[nH]cnc2C(=O)Nc2ccc(C(=O)OCC)cc2)cc1` gave Beta apoptosis 11, CSC inhib 122*, Mdm2-MdmX inh 100*, MPTP block 5, Mdm2-MdmX conf 41* and Full FLuc ctr 81*.
Screening CCOC(=O)c1c(NC(=O)/C=C/C(=O)O)sc(C)c1-c1ccc(C)c(C)c1 returned CSC inhib 55, Calb FLC 47, Mdm2-MdmX inh 39 and MPTP block -1.
N#CC1=C(N)Oc2c(ccc3cccnc23)C1c1cccnc1 (configuration not stated) was read as Beta apoptosis 99*, CSC inhib 68, Calb FLC 104*, Mdm2-MdmX inh 29 and MPTP block -2.
`Cc1ccc(CNC(=O)Cc2csc(Nc3nc(=S)[nH]c4ccccc34)n2)cc1` gave Beta apoptosis 0, CSC inhib -8, Calb FLC 35, Mdm2-MdmX inh 57*, Mdm2-MdmX conf 42* and Full FLuc ctr 102*.
For COc1ccc(-c2ccc3oc(-c4ccc(OC)cc4)c(C#CCO)c3c2)cc1 the results were Beta apoptosis 26, CSC inhib 10, Calb FLC -7, Mdm2-MdmX inh 88*, MPTP block 1, Mdm2-MdmX conf 73* and Full FLuc ctr 21.
Screening Cc1ccc(C)c2sc(N3CCN(C(=O)c4ccc([N+](=O)[O-])o4)CC3)nc12 returned Beta apoptosis 19, CSC inhib 24, Calb FLC -10, Mdm2-MdmX inh 90*, MPTP block 1, Mdm2-MdmX conf 51* and Full FLuc ctr 55*.
`CC1(C)CC(=O)C=C(NC2=CC3OC(c4ccccc4)OCC3OC2=O)C1` (configuration not stated) gave Beta apoptosis -40, CSC inhib 14, Calb FLC -9, Mdm2-MdmX inh 70*, MPTP block 3, Mdm2-MdmX conf 34 and Full FLuc ctr 54*.
For Cc1cc(OCc2nc(-c3ccc(NC(=O)c4cccnc4)cc3)no2)ccc1Cl the results were Beta apoptosis 125*, CSC inhib -9, Calb FLC -16, Mdm2-MdmX inh 62*, MPTP block -1 and Mdm2-MdmX conf 11.
For COc1ccc(N(Cc2cc3cc(OC)ccc3[nH]c2=O)S(=O)(=O)c2ccc(NC(C)=O)cc2)cc1 the results were Beta apoptosis 3, CSC inhib 33, Calb FLC 1, Mdm2-MdmX inh 77*, MPTP block -2, Mdm2-MdmX conf 71* and Full FLuc ctr 65*.
COCC(=O)Nc1cc(Cl)ccc1C was read as Beta apoptosis -11, Calb FLC -15, Mdm2-MdmX inh 10 and MPTP block -1.
Screening CCOC(=O)NC(NC(=S)Nc1ccc(OC)cc1)C(Cl)(Cl)Cl (configuration not stated) returned Beta apoptosis 0, Calb FLC -17, Mdm2-MdmX inh -2 and MPTP block 8.
Cc1cccc(C)c1-n1nnnc1C(c1ccnc2ccccc12)N(CCN(C)C)Cc1ccccc1 (configuration not stated) was read as MPTP block 1.
Screening CS(=O)(=O)c1ccccc1C(=O)Nc1cccc2ncccc12 returned Beta apoptosis 1, CSC inhib -2, Calb FLC -4, Mdm2-MdmX inh 5 and MPTP block 0.
`Cc1nc(N)sc1C(=O)N/N=C/c1c[nH]c2ccccc12` gave Beta apoptosis -1, CSC inhib -1, Calb FLC -11, Mdm2-MdmX inh 51*, MPTP block 0 and Mdm2-MdmX conf 23.
Screening CC1CCN(Cc2c(C(=O)N/N=C/c3ccccc3O)nnn2-c2nonc2N)CC1 returned Beta apoptosis 95*, Calb FLC 7, Mdm2-MdmX inh 69*, MPTP block -1, Mdm2-MdmX conf 80* and Full FLuc ctr 32.
Cc1nn(-c2nc3ccccc3s2)c(C)c1Oc1ccccc1O was read as Beta apoptosis -5, CSC inhib inconclusive, Calb FLC 1, Mdm2-MdmX inh 77*, MPTP block 4, Mdm2-MdmX conf 66* and Full FLuc ctr 87*.
Screening COc1ccc(/C=C2\SC(=S)N(CCCC(=O)N3CCOCC3)C2=O)cc1 returned Beta apoptosis -15, CSC inhib -6, Calb FLC 6, Mdm2-MdmX inh 30 and MPTP block -1.
`CC(Nc1nc(N2CCCCC2)nc2ccccc12)c1ccccc1` (configuration not stated) gave Beta apoptosis 26, Calb FLC 39, Mdm2-MdmX inh 54*, MPTP block 42, Mdm2-MdmX conf 47* and Full FLuc ctr 73*.
Cn1c(NCC(O)c2ccccc2)nc2c1c(=O)n(Cc1ccc(Cl)c(Cl)c1)c(=O)n2C (configuration not stated) was read as Beta apoptosis 4, CSC inhib -10, Calb FLC 3, Mdm2-MdmX inh 63*, MPTP block 4 and Mdm2-MdmX conf 21.
